Screening results as filed in PubChem.
Only some compounds are listed: those with a hit (about 2.4% of all), similar ones and a draw of the others.
D2 antagonist: antagonists of human D2 dopamine receptor. P14416. HEK293 TREx D2 cells, calcium flux, dopamine EC80. inhibition, % at 10 µM. hit rate 2% among 340,000; in the data active = inhibition above about 30%; inactive = below that, where a call was filed; note: 0% is about no effect
Target sequence (P14416 whole entry, looked up): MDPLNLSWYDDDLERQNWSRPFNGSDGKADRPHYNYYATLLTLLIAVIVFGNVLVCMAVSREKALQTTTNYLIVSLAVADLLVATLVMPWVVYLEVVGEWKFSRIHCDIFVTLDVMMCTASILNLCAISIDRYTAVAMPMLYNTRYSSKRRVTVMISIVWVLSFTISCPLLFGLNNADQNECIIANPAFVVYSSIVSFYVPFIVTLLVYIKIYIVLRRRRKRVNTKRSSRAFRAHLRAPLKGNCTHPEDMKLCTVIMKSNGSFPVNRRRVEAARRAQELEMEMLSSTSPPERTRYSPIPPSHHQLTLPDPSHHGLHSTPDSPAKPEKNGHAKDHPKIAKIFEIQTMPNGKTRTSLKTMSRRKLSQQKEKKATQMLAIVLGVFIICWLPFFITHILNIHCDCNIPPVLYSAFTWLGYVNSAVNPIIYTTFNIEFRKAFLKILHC
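Antagonism is scored as inhibition of an EC80 dopamine-evoked calcium signal in a force-coupled, tetracycline-inducible HEK293 T-REx D2 line, with compound present 180 s before agonist.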
D2 ag-1: D2 dopamine receptor (human) agonism | AID 485358 | P14416 | HEK293 T-REx D2 cells, calcium flux agonist mode | hit rate 0.53% among 340,000 | activation, % at 2 µM;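 active = activation over 3 SD above normal in the single-dose calcium agonist read, cut at about 30% in these data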; note: 0% is about no effect
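Calcium-flux readout, 1 cycle/sec over 180 s following compound pin transfer, in inducible HEK293 Trex D2 cells (force-coupled); dopamine controls included. Positive calcium responses during this window marked compounds as potential agonists.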
D2 PAM-1: human D2 receptor positive allosteric modulation | hit rate 0.23% among 360,000 | potentiation, % (test concentration not listed) | DiscoveRx D2 beta-arrestin cells, luminescence, 90 min; 100% = 57 uM dopamine signal | P14416; in the data active = potentiation above about 50%; inconclusive = mostly about 30% to 49%
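PathHunter D2 cells, attached overnight at 37 deg C, received compound in DMSO plus dopamine at EC20 (50 nM final) for 90 min at 37 deg C. Beta-arrestin recruitment was read as luminescence after 1 h with detection reagent at ambient temperature.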
D2 ag-2: human D2 receptor agonism in beta-arrestin assay. P14416. DiscoveRx PathHunter D2 beta-arrestin, luminescence, 90 min; 100% = 57 uM dopamine signal. activation, % (no concentration beside the values). hit rate 0.084% among 360,000; in the data active = activation above about 40%; inconclusive = between about 15% and that limit
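DiscoveRx PathHunter D2 beta-arrestin cells (2,100/well) attached overnight, then compound-stimulated 90 min at 37 C in HBSS/10 mM HEPES/0.1% Tween-20 buffer; beta-galactosidase complementation read by luminescence after 1 h at ambient temperature. Dopamine 57 uM final (EC100) as control.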
D2 PAM-2: positively modulates the human D2 dopamine receptor allosterically; hit rate 0.34% among 340,000; P14416; HEK293 T-REx D2, calcium flux, EC20 dopamine potentiation; potentiation, % at 10 µM;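 active = potentiation over 3 SD above the plate norm, cut at about 30% in these data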; note: 0% is about no effect
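Primary screen. Calcium kinetics in induced HEK293 T-REx D2 cells: compound pre-addition 180 s, EC20 dopamine, 180 s more.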
An asterisk follows results filed as active; ? = inconclusive; / = no result given.

SMILES	D2 antagonist	D2 ag-1	D2 PAM-1	D2 ag-2	D2 PAM-2
Cc1ccc(CSc2nc3ccccc3c(=O)n2C)cc1	34*	2	-6	-1	1
CC1CCN(CCn2c(=S)[nH]c3ccccc3c2=O)CC1	31*	0	-25	5	-12
Cc1ccccc1CN1CCN(S(=O)(=O)c2ccc(F)cc2)CC1	-18	1	-18	-1	-2
CCCn1nnnc1NCc1ccc(C(C)C)cc1	34*	-1	-37	-1	1
O=C1CC(c2ccc(OCCCCCOc3ccc(C4CC(=O)NC4=O)cc3)cc2)C(=O)N1 (configuration not stated)	37*	0	8	9	5
O=C(NC1CC2CCC(C1)N2Cc1ccco1)c1ccccc1 (configuration not stated)	/	/	-37	-1	-5
CC1CCN(Cc2c(C(=O)N/N=C/c3cc(Cl)ccc3O)nnn2-c2nonc2N)CC1	0	3	1	-9	30*
Cc1ccc(Oc2cnc3ccccc3n2)cc1	-4	1	-3	-3	-6
COc1ccc(NC(=O)CSc2ccc(-c3ccccn3)nn2)cc1OC	-13	1	?	54*	1
CCn1c(SCC(=O)c2[nH]c(C)c(C(C)=O)c2C)nnc1-c1cccs1	99*	0	3	0	-8
COc1ccc(Cl)cc1NC(=O)CSc1nnc(CN2CCOCC2)n1-c1ccc(Cl)cc1	76*	1	-24	-2	-24
CC1C2CC(C/C2=N/NC(=O)c2cccs2)C1(C)C (configuration not stated)	-1	-1	-2	-1	-9
Cc1cc2ccccc2n1CCNC(=O)COc1ccccc1	39*	0	-18	-6	-18
CCN(CC)S(=O)(=O)c1ccc(NC=C(C#N)C#N)cc1	74*	0	-2	3	-2
O=C(/C=C/c1ccccc1)NC1CC2CCCC(C1)N2Cc1ccccc1 (configuration not stated)	88*	1	/	/	-23
Cc1cccc(CCNC(=O)C2CCN(S(=O)(=O)c3c(C)nn(C)c3C)CC2)c1	32*	0	9	-2	-11
COc1ccc(NC(=O)c2cc3cc(C)ccc3n2C)c(OC)c1	34*	0	-6	1	0
COCCCN1CC23C=CC(O2)C(C(=O)O)C3C1=O (configuration not stated)	-15	0	-4	-2	10
CCN1CCc2c(sc(N)c2C(N)=O)C1	38*	1	15	-2	10
Cc1ccnc(N2C(=O)c3cccc4c([N+](=O)[O-])ccc(c34)C2=O)c1	6	2	51*	9	-5
CCOC(=O)c1ccc(NC(=O)N2CCN(Cc3ccccc3)CC2)cc1	44*	-1	-8	8	0
O=C(NCCC(=O)N(Cc1ccco1)Cc1cccs1)c1ccc(Br)cc1	41*	-3	-5	-3	-18
O=C(NN=C1CCCC1)c1cc(-c2ccccc2)n[nH]1	/	/	0	-1	5
O=C1CC(c2ccncc2)c2cc3c(cc2N1)OCO3 (configuration not stated)	37*	1	5	-4	5
COc1cc(/C=C2\SC(=S)N(NC(=O)c3ccc(O)cc3)C2=O)ccc1O	-6	36*	-11	-1	5
SMILES	D2 antagonist	D2 ag-1	D2 PAM-1	D2 ag-2	D2 PAM-2
Cc1nc(=O)c(-c2ccccc2)c(C)n1-c1cccc(C(=O)O)c1	31*	0	6	-2	-8
C[C@@H]1CN([C@@H](C)CO)C(=O)CCCn2nncc2CO[C@H]1CN(C)C(=O)C1CCCCC1	/	/	1	-10	/
COc1ccc(-c2noc(-c3ccc(NCc4ccco4)c([N+](=O)[O-])c3)n2)cc1OC	/	6	/	/	1
CCOC(=O)c1cccc(NC(=O)C(CC(C)C)N2Cc3ccccc3C2=O)c1 (configuration not stated)	/	/	/	/	5
CCc1cc(C(=O)NNC(=O)CCl)sc1C	2	-1	-8	5	9
CN(CC(=O)Nc1ccc(S(=O)(=O)N2CCCC2)cc1)Cc1ccc(Cl)cc1Cl	12	0	64*	?	6
FC(F)(F)c1ccccc1CN1CCN(C2CCCCCC2)CC1	44*	0	-16	-2	-32
Cc1cc(C)cc(N=c2c([N+](=O)[O-])nn(-c3ccc(Cl)cc3)n2O)c1	1	0	?	12	2
CCOc1ccccc1N1CCN(C(=O)c2cc3c(s2)CCC3)CC1	35*	-2	-2	1	-6
Cc1c(C(=O)NCc2cccc(Br)c2)oc2ccc3c(c12)C(=O)CC(C)(C)O3	/	0	/	/	1
Cc1cc(NC(=O)CCc2ccc(-c3ccccc3)o2)no1	33*	0	-19	-6	-16
Cc1ccc(-n2c(=O)c3ccccc3n(CC(=O)Nc3cccc(C(F)(F)F)c3)c2=O)cc1	/	2	/	/	3
CCOc1ccccc1N1CCN(Cc2ccc(OC)c(OC)c2OC)CC1	23	-3	-20	-1	1
O=C(COC(=O)/C=C/c1cccs1)Nc1ccc(F)cc1	6	0	-6	-1	11
C=CCN(c1ccccc1)S(=O)(=O)c1cccc(C(=O)NCC(c2ccc(OC)cc2)N2CCCCC2)c1 (configuration not stated)	55*	1	-32	-5	-27
COc1ccc(N2CCN(C3CCCN(Cc4ccc(F)cc4)C3)CC2)cc1 (configuration not stated)	-16	0	-24	1	-5
COc1ccc(C)cc1NC(=O)C(NCC(O)c1ccccc1)c1ccccc1 (configuration not stated)	33*	0	-7	-3	-14
Cc1ccc(-c2noc(CCC(=O)NCc3ccco3)n2)cc1	60*	0	-1	0	6
Cc1cc(NC(=O)CCC(=O)N(Cc2ccco2)C2(C(=O)NC3CCCCC3)CCCCC2)no1	-11	-1	-7	-4	0
CC(NC(=O)c1ccc2c(c1)CCN2S(=O)(=O)c1ccc(Cl)cc1)c1ccccc1 (configuration not stated)	/	1	/	/	0
Cc1cc(Cl)c2oc(C(=O)N3CCOCC3)c(C)c2c1	/	/	-7	-2	/
COc1ccc(NC(=O)CN2CCN(c3ccccc3F)CC2)cc1	-1	0	-42	-1	6
CCOC(=O)c1c(C)[nH]c(C)c1S(=O)(=O)NCC1CCN(Cc2ccccc2F)CC1	-3	1	-20	4	-24
N/C(=N\OC(=O)c1ccc(OCC(F)(F)F)nc1)c1ccc(Cl)cc1	30*	0	53*	?	4
COc1ccc(OCC(=O)Nc2cc(-c3nc4ccccc4o3)ccc2Cl)cc1	/	0	/	/	-12
OC1CCN(Cc2ccc(OCc3ccccc3)cc2)CC1	5	-1	-18	5	-8
N#Cc1cccc(NC(=O)C2CCN(c3nc(-c4ccc(Cl)cc4)no3)CC2)c1	/	0	/	/	-10
O=C1CC2(CCCC2)CC(=O)N1CCCCN1CCN(c2ncccn2)CC1	88*	4	-35	-3	-30
